# Compounds with a hit are over-represented: about 2.4% of the library has one in this group of screens.
# ULK1 inh = ULK1 kinase inhibitors, primary screen, biochemical, AlphaScreen; Serine/threonine-protein kinase ULK1 (Homo sapiens), O75385; AlphaScreen Atg13 phosphorylation by ULK1, luminescence; inhibition, % at 5.96 µM; hit rate 1.9% among 30,000; AID 1259251, 2017; in the data active = inhibition above about 43%;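 note: 0% = median of compound wells and 100% = no enzyme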
# ASK1 primary = ASK1 kinase inhibitors, primary screen, biochemical, AlphaScreen; AID 1159602, 2016; AlphaScreen MKK6 phosphorylation by ASK1, luminescence; Mitogen-activated protein kinase kinase kinase 5 (Homo sapiens), Q99683; inhibition, % at 7.44 µM; hit rate 0.99% among 22,000; in the data active = inhibition above about 35%;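 note: 0% = median of compound wells and 100% = no enzyme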
# Starred values were filed as active, the others as inactive; / = no result given; ! = not confirmed by another sample.
SMILES,ULK1 inh,ASK1 primary
COc1cc(NC(=O)C(N)c2ccc(Cl)cc2)c(F)cc1-c1cn[nH]c1 (configuration not stated),65*,13
c1ccc2[nH]c(CNc3nc(-c4csc5ccccc45)nc4c3ncn4-c3ccsc3)nc2c1,-11,6
FC(F)(F)c1ccc(Cn2cnc3c(NCc4nc5ccccc5[nH]4)nc(Nc4nccc5ccccc45)nc32)cc1,4,-7
Cc1ncn(-c2ccc(Nc3nccc(-c4ccc(S(C)(=O)=O)cc4)n3)cc2)n1,2,-12
c1cc(-n2cnc3c(Nc4ccc(N5CCOCC5)cc4)nc(N4CCC(N5CCOCC5)CC4)nc32)cs1,12,27
CC(C)n1cnc2c(Nc3ccccc3)nc(N3CCOCC3)nc21,17,2
COc1ccc(S(=O)(=O)/N=C2\C=CC(=O)C(Cl)=C2)cc1,44*,/
COc1cc(Nc2nc(Nc3cccc(N(C)C)c3)ncc2C)cc(OC)c1OC,63*,21
CC(C)n1cnc2c(Nc3ccccc3)nc(Nc3ccncc3)nc21,46*,-11
CC(C)n1c(Nc2ccc(-n3ccnc3)cc2)nc2c(NC3CCN(Cc4ccccc4)CC3)ncnc21,-2,11
CC(=O)Nc1ccc(Nc2nc(Nc3ccncn3)nc3c2ncn3C(C)C)cc1,55*,4
c1ccc(OCCNc2ccnc(N3CCC(N4CCOCC4)CC3)n2)cc1,-34,10
c1nc2nc(Nc3ccc(N4CCOCC4)cc3)nc(NC3CC3)c2[nH]1,56*,-12
O=C(Nc1ccc(N2CCOCC2)cc1)C1CCN(c2ccc(Nc3ccc(N4CCOCC4)cc3)nn2)CC1,-16,-15
CNC(=O)c1cc(F)c(F)cc1Nc1cc(Nc2ccc3c(c2)CC(=O)N3)ncc1C(F)(F)F,30,9
COCCNc1cc(-c2ccc(F)cc2)nc(-c2cccnc2)n1,-4,/
CC(C)N(CCNc1nc(N2CCN(c3ccccn3)CC2)nc2c1ncn2CCN1CCCC1=O)C(C)C,-15,1
c1ccc2nc(Nc3ccc(-n4cnc(N5CCOCC5)n4)cc3)ncc2c1,46*,-7
CC(C)n1c(Nc2ccc(N3CCOCC3)cc2)nc2c(Nc3ccccc3)ncnc21,-11,21
c1ccc(CN2CCC(Nc3nc(Nc4ccccc4)nc4c3ncn4-c3ccsc3)CC2)cc1,4,17
Cc1cnc(N2CCc3ccccc3C2)nc1NCCN1CCOCC1,-15,-4
CCCNC(=O)c1ccc(Cl)cc1Cl,6,/
COc1cccc(CNC(=O)c2cc3ccc(-c4ccncc4)nc3[nH]2)c1,0,-8
Cc1cncc2cccc(N3CCN(C(=O)[C@H](C)O)CC3)c12,-1,-2
O=C(O)c1cc(O)ccc1O,4,/
SMILES,ULK1 inh,ASK1 primary
CC(=O)Nc1ccc(Nc2nc(Nc3ncccn3)nc3c2ncn3C(C)C)cc1,47*,3
Nc1cccc(-c2cc(NCc3cccnc3)nc(N)n2)c1,55*,-3
Nc1nc(NC2CCN(Cc3ccccc3)CC2)cc(-c2ccccc2)n1,-16,1
CC(C)n1cnc2c(NCCO)nc(Nc3ccccn3)nc21,9,-8
Cc1cc(C)c2[nH]c(C(=O)O)c(C)c2c1,3,/
CC(C)n1cnc2c(Nc3ccc(N4CCOCC4)cc3)nc(Nc3ccncn3)nc21,52*,14
Cc1cncc2cccc(NC3CCCN(C(=O)C(O)c4ccc(Cl)cc4)C3)c12 (configuration not stated),13,-8
Cc1n[nH]c(C)c1-c1ccc2nc(C(C)C)[nH]c(=O)c2c1,60*,6
FC(F)(F)c1ccc(Cn2cnc3c(Nc4ccc5c(c4)OCO5)nc(Nc4ccc(C(F)(F)F)cc4)nc32)cc1,-8,13
CNC(=O)c1ccccc1Nc1nc(Nc2ccc(N3CCOCC3)c(F)c2)ncc1Cl,90*,-60
COc1cc(NC(=O)c2cc(N3CCN(c4ccccn4)CC3)nc3ccccc23)cc(OC)c1OC,-4,3
c1ccc(OCCNc2nc(Nc3ccncc3)nc3nc[nH]c23)cc1,57*,2
N[C@@H](Cc1ccc(Br)cc1)C(=O)N1CCC(c2nc(-c3ccncc3)no2)CC1,72*,8
COc1cc(OC)nc(Oc2ccccc2C(=O)NC(C)(C(N)=O)C(C)C)n1 (configuration not stated),10,/
Nc1ncnc2nc(-c3ccc(C(=O)NC4CC4)cc3)[nH]c12,13,20
COc1cc(Nc2cc(C)nc(Nc3cccnc3)n2)cc(OC)c1OC,45*,22
CC(=O)Nc1ccc(Nc2nc(Nc3ccc(-n4ccnc4)cc3)nc3nc[nH]c23)cc1,52*,-13
CC(C)n1cnc2c(Nc3ccccc3)nc(Nc3ccc4ncccc4c3)nc21,52*,0
O=C1CCCN1CCCNc1nc(NCCCN2CCCC2=O)c2[nH]cnc2n1,-2,0
CCCNC(=O)c1ccc2nc(Nc3ncccn3)sc2c1,17,5
FC(F)(F)c1ccc(Cn2cnc3c(NCc4cccc(C(F)(F)F)c4)nc(N4CCN(Cc5ccc6c(c5)OCO6)CC4)nc32)cc1,15,29
c1cn(-c2ccc(Nc3nc(NC4CC4)c4[nH]cnc4n3)cc2)cn1,57*,-69
O=C(c1cccnc1Nc1ccc2[nH]ncc2c1)N1CCOCC1,9,-10
COc1cc(Nc2cc(C)nc(Nc3cc(OC)c(OC)c(OC)c3)n2)cc(OC)c1OC,-25,-12
CNC(=O)c1ccccc1Nc1cc(Nc2ccc(N3CCOCC3)cn2)ncc1C(F)(F)F,91*,-7
SMILES,ULK1 inh,ASK1 primary
c1ccc(CN2CCC(Nc3nc(N4CCOCC4)nc4nc[nH]c34)CC2)cc1,-18,1
CCN(CC)C(=O)C1CCCN(c2nc(Nc3ccc(Oc4ccccc4)cc3)c3ncn(-c4ccccc4)c3n2)C1 (configuration not stated),-5,1
COc1cc2nc(Nc3ccc(-n4ccnc4)cc3)nc(Nc3ccc(NC(C)=O)cc3)c2cc1OC,-28,13
Cc1cc(NCc2cccc(C(F)(F)F)c2)nc(-c2ccc(N3CCN(C)CC3)cc2)n1,-36,8
COc1ccc(C(N)C(=O)N2CCN(c3ccc4[nH]ncc4c3)CC2)cc1 (configuration not stated),7,-4
c1cn(-c2ccc(Nc3ncc4ccc(-c5cn[nH]c5)cc4n3)cc2)cn1,90*,25
CNC(=O)c1cccc(Nc2cc(Nc3ccc(N4CCOCC4)cc3OC)ncc2C(F)(F)F)c1,18,21
N[C@@H]1CC[C@@H](C(=O)Nc2ccc3[nH]ncc3c2)C1,65*,-3
COc1cc2nc(Nc3cc(OC)c(OC)c(OC)c3)nc(NC3CC3)c2cc1OC,-5,15
COc1cc(Nc2nc(-c3cccc(C(C)=O)c3)ncc2C)cc(OC)c1OC,25,7
C[C@](O)(C(=O)Nc1ccc2[nH]ncc2c1)c1ccc(Br)cc1,6,-1
Fc1cc(-c2nc(Nc3cccc(CN4CCOCC4)c3)ncc2F)cc(N2CCOCC2)c1,45*,10
Cc1ccc(S(=O)(=O)/N=C2/C(Cl)=C(Cl)C(=O)c3ccccc32)cc1,-2,/
CN(C)c1cccc(Nc2ccc(-n3cc(CC(=O)Nc4ccccc4)c4ccccc43)nn2)c1,15,22
O=C1c2c(O)ccc(O)c2C(=O)c2c(NCCNCCO)ccc(NCCNCCO)c21,43*,/
c1cc(-n2cnc3c(Nc4ccc(N5CCOCC5)cc4)nc(N4CCOCC4)nc32)cs1,42,-10
COc1cc(N2CCOCC2)ccc1Nc1cc(Nc2ccccc2NC(C)=O)c(C(F)(F)F)cn1,88*,11

# Screens from PubChem.
